Experiment in all cases: NCI-60 one-dose screen, 48 h (100 = growth as untreated, 0 = no growth, -100 = all killed)
One experiment has as its system SK-MEL-2 melanoma. The following applies: 10 µM unless noted.
The test system of the next experiment is EKVX NSCLC. The settings on record: 10 µM unless noted.
In the next experiment the test system is SN12C renal. The following applies: 10 µM unless noted.
For another experiment, the system named is UO-31 renal. The following applies: 10 µM unless noted.
Another experiment relates to TK-10 renal. The settings on record: 10 µM unless noted.
The test system of the next experiment is ACHN renal. The settings on record: 10 µM unless noted.
The subject of the next experiment is A498 renal. The settings on record: 10 µM unless noted.
The subject of a further experiment is CCRF-CEM leukemia. The following applies: 10 µM unless noted.
For a further experiment, the system named is MOLT-4 leukemia. The following applies: 10 µM unless noted.
A further experiment deals with SR leukemia. The settings on record: 10 µM unless noted.
The next experiment has as its system RPMI-8226 leukemia. The following applies: 10 µM unless noted.
The test system of a further experiment is OVCAR-8 ovarian. The following applies: 10 µM unless noted.
The next experiment concerns OVCAR-5 ovarian. The following applies: 10 µM unless noted.
For a further experiment, the system named is OVCAR-4 ovarian. The following applies: 10 µM unless noted.
A further experiment relates to SK-OV-3 ovarian. The following applies: 10 µM unless noted.
In a further experiment the test system is IGROV1 ovarian. The following applies: 10 µM unless noted.
The subject of another experiment is OVCAR-3 ovarian. The settings on record: 10 µM unless noted.
The next experiment has as its system HS 578T breast. The following applies: 10 µM unless noted.
The next experiment concerns NCI/ADR-RES ovarian. The settings on record: 10 µM unless noted.
A further experiment has as its system CAKI-1 renal. The settings on record: 10 µM.

The panel holds about 83,000 compounds, 20% with a hit somewhere; the sample as a whole holds those more often.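 Note: values are percent growth. 100 is the growth of untreated cells, values between 100 and 0 indicate rising inhibition; between -100 and 0 indicates cell death.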 Unmarked numbers belong to inactive results. Activity calls are given as the source filed them. Rule for the calls: active = growth percent below 10; inactive = the rest.

Regarding `COC1=C(c2ccccc2)C(=O)C(OC)=C(c2ccccc2)C1=O`, the growth was 101% with SK-MEL-2 melanoma; 99% with EKVX NSCLC; 102% in the experiment with SN12C renal; 89.8% in the experiment on UO-31 renal; 107% in the experiment with TK-10 renal; 117% with ACHN renal. Moreover, the growth is 89.7% in the experiment on A498 renal; 10.9% with CCRF-CEM leukemia; -7.74% (active) with MOLT-4 leukemia; 79.8% in the experiment on SR leukemia; 93.5% with RPMI-8226 leukemia; 100% in the experiment with OVCAR-8 ovarian. Further, the growth in the experiment with OVCAR-5 ovarian was 119%; in the experiment with OVCAR-4 ovarian it was 59.6%; in the experiment with SK-OV-3 ovarian, 81.2%; in the experiment on IGROV1 ovarian, 93.2%; in the experiment on OVCAR-3 ovarian, 72.6%; in the experiment on HS 578T breast, 96.8%. Besides, the growth in the experiment on NCI/ADR-RES ovarian was 102%.
For `C#CCOc1ccc(C(Nc2ccc(OC)cc2)c2nnnn2C2CCCCC2)cc1` (stereo not drawn), the growth is 104% in the experiment on SK-MEL-2 melanoma; 87.4% with EKVX NSCLC; 96.5% in the experiment on SN12C renal; 80.4% with UO-31 renal; 112% in the experiment with TK-10 renal; 97.3% in the experiment with ACHN renal. In addition, the growth was 76.5% in the experiment with CAKI-1 renal; 91.4% with MOLT-4 leukemia; 95.6% in the experiment on SR leukemia; 95.2% in the experiment with OVCAR-8 ovarian; 102% with OVCAR-5 ovarian; 103% with OVCAR-4 ovarian. The growth was 118% with SK-OV-3 ovarian; 91.6% in the experiment on IGROV1 ovarian; 112% with OVCAR-3 ovarian; 95.2% in the experiment on HS 578T breast; 88.1% in the experiment with NCI/ADR-RES ovarian.
Take `O=c1c2c(O)cccc2oc2c3c(cc(O)c12)O[C@H]1OC=C[C@@H]31`: the growth was 95.5% in the experiment on SK-MEL-2 melanoma; 42.8% in the experiment with EKVX NSCLC; 92.6% in the experiment with SN12C renal; 79.3% with UO-31 renal; 89.5% in the experiment with TK-10 renal; 74.9% in the experiment with ACHN renal. Besides, the growth in the experiment with A498 renal is 89.1%; in the experiment on CCRF-CEM leukemia it was 92.7%; with MOLT-4 leukemia, 88.5%; in the experiment with SR leukemia, 42.6%; in the experiment on RPMI-8226 leukemia, 93.7%; in the experiment on OVCAR-8 ovarian, 87.8%. Moreover, the growth in the experiment on OVCAR-5 ovarian is 110%; in the experiment with OVCAR-4 ovarian it was 94.5%; in the experiment with SK-OV-3 ovarian, 78.9%; in the experiment with IGROV1 ovarian, 77.4%; with OVCAR-3 ovarian it was 106%; in the experiment with HS 578T breast it was 94.9%. In addition, the growth with NCI/ADR-RES ovarian was 87.9%.
Take `COc1ccc(/C=C/C(=O)c2nnn(-c3ccc(Br)cc3)c2C)cc1OC`: the growth in the experiment with SK-MEL-2 melanoma was 88.6%; in the experiment on EKVX NSCLC, 62.3%; in the experiment on SN12C renal, 80.2%; with UO-31 renal, 66.7%; in the experiment on TK-10 renal it was 95.4%; with ACHN renal, 86%. Further, the growth was 83.4% in the experiment on CAKI-1 renal; 66.4% with CCRF-CEM leukemia; 78.4% in the experiment on MOLT-4 leukemia; 52.6% in the experiment on SR leukemia; 10.5% in the experiment with RPMI-8226 leukemia; 82.7% in the experiment with OVCAR-8 ovarian. Moreover, the growth was 94.1% with OVCAR-5 ovarian; 71.6% in the experiment with OVCAR-4 ovarian; 90.3% in the experiment with SK-OV-3 ovarian; 69.2% with IGROV1 ovarian; 52.9% in the experiment on OVCAR-3 ovarian; 59.3% in the experiment on NCI/ADR-RES ovarian.
For `C#CCOc1ccc(C(Nc2ccc(Cl)cc2)c2nnnn2C2CCCCC2)cc1` (stereo not drawn), the growth is 91.4% in the experiment with SK-MEL-2 melanoma; 53.9% in the experiment on EKVX NSCLC; 85.9% with SN12C renal; 64.9% in the experiment on UO-31 renal; 95% in the experiment on TK-10 renal; 96.2% in the experiment with ACHN renal. The growth with CAKI-1 renal was 50.3%; in the experiment on CCRF-CEM leukemia, 91%; in the experiment on MOLT-4 leukemia, 72.5%; with SR leukemia it was 81%; in the experiment on RPMI-8226 leukemia, 76.9%; in the experiment with OVCAR-8 ovarian it was 93.5%. The growth in the experiment with OVCAR-5 ovarian was 85.5%; with OVCAR-4 ovarian, 82.6%; in the experiment on SK-OV-3 ovarian, 98.2%; in the experiment with IGROV1 ovarian, 84.3%; in the experiment with OVCAR-3 ovarian, 101%; in the experiment on NCI/ADR-RES ovarian, 76.6%.
With `CCOc1ccc2nc(NC(=O)Nc3ccccc3C)sc2c1`, the growth in the experiment with SK-MEL-2 melanoma was 48.5%; with EKVX NSCLC, 72%; with SN12C renal, 58.7%; with UO-31 renal, 66.3%; in the experiment with TK-10 renal, 64.5%; with ACHN renal, 67%. Also, the growth with CAKI-1 renal is 60.9%; in the experiment on CCRF-CEM leukemia it was 47.7%; in the experiment with MOLT-4 leukemia, 34.5%; in the experiment with SR leukemia, 24.3%; with OVCAR-8 ovarian it was 74.7%; with OVCAR-5 ovarian it was 80.2%. Also, the growth in the experiment on OVCAR-4 ovarian is 80.2%; with SK-OV-3 ovarian, 82.3%; in the experiment on IGROV1 ovarian it was 49.5%; in the experiment on OVCAR-3 ovarian it was 20.7%; with HS 578T breast, 50.5%; in the experiment with NCI/ADR-RES ovarian, 22.8%.
With `Cc1cc(O)c(=O)cc2c1C[C@H]1CC(C)(C)/C=C/C[C@]3(C)Oc4cc(=O)c(O)cc(C)c4C[C@H]3C[C@H](O)[C@@]1(C)O2`, the growth in the experiment with SK-MEL-2 melanoma was -27.1% (active); in the experiment with EKVX NSCLC, 3.91% (active); in the experiment on SN12C renal, 6.41% (active); in the experiment on UO-31 renal, -15.8% (active); in the experiment on TK-10 renal, -1.4% (active); in the experiment with ACHN renal, -3.47% (active). In addition, the growth in the experiment on A498 renal is -7.88% (active); in the experiment with CCRF-CEM leukemia, 4.82% (active); in the experiment with MOLT-4 leukemia, 2.51% (active); with SR leukemia it was 4.18% (active); in the experiment on RPMI-8226 leukemia, -0.673% (active); in the experiment with OVCAR-8 ovarian, 2.98% (active). The growth with OVCAR-5 ovarian was 26.9%; in the experiment with OVCAR-4 ovarian, 9.74% (active); in the experiment with SK-OV-3 ovarian it was -14.3% (active); in the experiment on IGROV1 ovarian, 6.73% (active); with OVCAR-3 ovarian it was 14.5%; with HS 578T breast it was 18.7%. Further, the growth in the experiment on NCI/ADR-RES ovarian was 1.38% (active).

Values taken from PubChem BioAssay (NCI).
